Compound activity deposited in PubChem BioAssay by National Center for Advancing Translational Sciences (NCATS).
Shown are actives, neighbours in structure and some others; about 2.4% of the full set was active somewhere.
D2 antag: antagonizes the human D2 dopamine receptor | HEK293 TREx D2 cells, calcium flux, dopamine EC80 | inhibition, % at 10 µM | 2% of 340,000 active; in the data active = inhibition above about 30%; inactive = below that, where a call was filed; also: 0% is about no effect
Target sequence (P14416 whole entry, looked up): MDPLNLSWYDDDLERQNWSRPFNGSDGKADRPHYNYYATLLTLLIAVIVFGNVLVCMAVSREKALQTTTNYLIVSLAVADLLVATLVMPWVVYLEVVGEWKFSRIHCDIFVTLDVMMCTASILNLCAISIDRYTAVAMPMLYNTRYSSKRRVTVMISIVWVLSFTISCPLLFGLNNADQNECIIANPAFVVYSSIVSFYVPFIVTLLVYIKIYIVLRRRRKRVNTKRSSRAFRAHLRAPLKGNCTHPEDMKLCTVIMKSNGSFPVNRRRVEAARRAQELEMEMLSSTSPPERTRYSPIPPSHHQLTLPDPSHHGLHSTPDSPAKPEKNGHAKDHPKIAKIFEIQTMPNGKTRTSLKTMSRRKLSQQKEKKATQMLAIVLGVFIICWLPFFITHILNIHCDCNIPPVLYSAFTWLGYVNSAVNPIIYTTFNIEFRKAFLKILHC
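Calcium flux kinetic readout in an inducible HEK293 TREx D2 line plated overnight at 30 C. After 180 s compound exposure, an EC80 dopamine challenge follows with another 180 s kinetic read to detect antagonism.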
D2 PAM-1: positive allosteric modulators of human D2 dopamine receptor; 0.23% of 360,000 active; P14416; DiscoveRx D2 beta-arrestin cells, luminescence, 90 min; 100% = 57 uM dopamine signal; potentiation, % (concentration not given with the values); in the data active = potentiation above about 50%
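PathHunter beta-arrestin assay in DiscoveRx D2 cells. Compounds were added with an EC20 of dopamine (50 nM final) for 90 min at 37 deg C. Luminescence was read 1 h after detection reagent, with 57 uM dopamine as the EC100 control.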
D2 PAM-2: D2 dopamine receptor (human) potentiation. potentiation, % at 10 µM. 0.34% of 340,000 active. HEK293 T-REx D2, calcium flux, EC20 dopamine potentiation;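 active = potentiation over 3 SD above the plate norm, cut at about 30% in these data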; also: 0% is about no effect
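Tetracycline-induced HEK293 T-REx cells force-coupled to calcium signalling expressed D2; compounds were pin-added after a 10 s baseline, read kinetically 180 s, then an EC20 dopamine challenge followed with a further 180 s calcium read.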
D2 ag-1: human D2 receptor agonism in beta-arrestin assay. P14416. DiscoveRx PathHunter D2 beta-arrestin, luminescence, 90 min; 100% = 57 uM dopamine signal. activation, % (test concentration not listed). 0.084% of 360,000 active; in the data active = activation above about 40%
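Agonist mode: compounds alone added to overnight-plated D2 PathHunter cells for 90 min at 37 C, with 57 uM final dopamine (EC100) defining full response. Beta-arrestin recruitment detected by chemiluminescent reagent, read after 1 h at ambient temperature.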
D2 ag-2: agonists of human D2 dopamine receptor; P14416; HEK293 T-REx D2 cells, calcium flux agonist mode; activation, % at 2 µM; 0.53% of 340,000 active;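 active = activation over 3 SD above normal in the single-dose calcium agonist read, cut at about 30% in these data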; also: 0% is about no effect
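Tetracycline-induced HEK293 Trex cells with D2 receptor force-coupled to calcium signaling, plated overnight at 30 C and loaded with no-wash calcium dye. Calcium flux read kinetically for 180 s after compound addition; responses flag agonists.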
Active calls of the source: *; . = no result given.

SMILES	D2 antag	D2 PAM-1	D2 PAM-2	D2 ag-1	D2 ag-2
CC1CCN(CC(=O)N2CCc3ccccc32)CC1	54*	-11	-22	2	0
Cc1[nH]nc2c1C1(CCOCC1)C(C#N)=C(N)O2	6	0	-3	-5	1
Cc1ccc(Oc2cc([N+](=O)[O-])cc3c2C(=O)Nc2ccccc2O3)cc1	30*	6	14	2	2
CC(Cc1ccccc1)NC(=O)C1(c2ccccc2)CCOCC1 (stereo not drawn)	9	-9	-1	-2	0
COC(=O)c1ccc(NC(=O)CSc2nnnn2C2CCCCC2)cc1	42*	-9	-1	7	0
Cc1ccc(-c2nn(CC(=O)NC3CCCCC3)c3c2cnc2ccccc23)cc1	.	.	-8	.	-1
Cc1cc2c(cc1S(=O)(=O)N(C)CC(=O)Nc1ccc(C#N)cc1)OCC(=O)N2	.	.	5	.	0
CC(C)Cn1c(SCc2nc3ccccc3c(=O)[nH]2)nc2ccccc2c1=O	-5	4	36*	-3	0
CSCCC(NC(=O)c1ccc(Cl)cc1)C(=O)OCC(C)=O (stereo not drawn)	32*	-6	-4	-6	1
N/C(Cc1ccc([N+](=O)[O-])cc1)=N\OC(=O)Cc1ccc(Cl)cc1	10	26	-9	3	-1
Cc1oc(-c2cccs2)nc1CN1CCC(CO)(CCOc2ccccc2)CC1	54*	-29	-8	-4	-1
Cc1ccc2oc(-c3cc(NC(=O)CC(C)C)ccc3Cl)nc2c1	.	.	9	.	-2
CC(C)=C(NC(=O)c1ccccc1)C(=O)NC(Cc1ccccc1)C(=O)O (stereo not drawn)	39*	-1	-2	1	1
COc1nc(C)ccc1-c1noc(-c2ccncc2)n1	-20	-8	38*	-1	0
Cc1ccccc1CNC(=O)c1sc2ncnc(N(C)C3CCCCC3)c2c1C	.	.	8	.	0
Nc1nonc1C(=O)NCCNCc1c(OCc2ccccc2F)ccc2ccccc12	16	-14	-34	1	-2
CCn1c(SCC(=O)Nc2ccc(C(C)=O)cc2)nc2ccccc21	19	-7	2	1	0
O=C1CC(c2ccc(S(=O)(=O)NCc3ccccc3)cc2)CN1 (stereo not drawn)	1	-1	4	-2	0
N#Cc1c(N)sc(=S)c2c1CCN(Cc1ccccc1)C2	32*	.	10	.	1
O=C1c2ccccc2C(=O)N1CC1c2ccccc2CCN1S(=O)(=O)c1cnc[nH]1 (stereo not drawn)	46*	21	-4	1	1
N/C(CN1CCCC1=O)=N\OC(=O)c1ccc(Cl)cc1	-2	14	16	2	0
Cc1cccc(OCCSc2nc3ccccc3n2CC(=O)N2CCOCC2)c1	.	.	5	.	5
CCN(CC)S(=O)(=O)c1ccc(C(=O)OCn2nnc3ccccc3c2=O)cc1	7	1	75*	3	1
c1c(C2CCCCC2)n[nH]c1CN1CCCCC1	40*	-42	-22	-1	0
Cc1nc(N2CCC(C)CC2)c2nnn(Cc3ccccc3)c2n1	-24	-34	34*	-1	0
CCOc1ccc(NC(=O)Cn2c(=O)n(-c3cccc(OC)c3)c(=O)c3c4c(sc32)CCCC4)cc1	.	.	-4	.	0
CCN1C(=O)c2ccccc2S(=O)c2ccc(C(=O)NCc3ccccc3OC)cc21 (stereo not drawn)	.	.	-15	.	0
CCc1cc(=O)oc2cc(OCC(=O)NCCCn3ccnc3)ccc12	37*	-10	3	6	0
COc1ccc(-c2[nH]ncc2CN2CCN(C(=O)c3cccs3)CC2)c(F)c1	14	11	2	-3	0
